# In the supplement of paper PMC8728848:
# The full list was thinned out, with the strongest signals kept by preference.
# B1: GS7807E-bfa-538-23-538 (Bacteroides fragilis) (protein)
# chain: TDSFESFNTNEAGFDNDSKKQDFNYYGIPLGIIQQGIYFNYDWGSGKNWPFQTMQNLGADLFSGYVHDFNPFNEGKNNSTYYMMDGWNGSTWDNTYGYIMPEVQKSETINEKDNIGFFGITKILKVELMHRLSDLYGPIVYTQFGSKTGSTPDTQQEAYKAFFNDLDTGIAKIREYQKANPDIESFAKFDILMPQGKRTFSEWIRFANSLRLRLAVRIAMADSKLAVAEAQKALTDEEGLLEGNDEVVAVSTSSGYTNPFGEINKAWGEVFMNANMESLLVGYEDPRMEKYFDKATGSDATSLIDYKGTYKGIRQGTGFSHKNYNGHSKSTITQQTDAVLMTPAEVWFLRAEAALRGWSSESVKDCYEKGVKASFAQWGAAGAEAYLESDRKPSDYVDAFKAANNVKAVNTLTPKWDDAAGNEDKLGRIITQKWLAMFPEGGEAWAEQRRTGYPRLFPVLVNQSEGTVDTNLGPRRLNFFVGIKTTNPEQYTQLVNALGGIDNCGTRLWWDTGRNF
# Legend:
# Experiment in all cases: glycan array binding signal (z-score within array); higher = stronger binding
# Conditions in all cases: glycan notation: IUPAC condensed, linker removed
# Glc(a1-4)Glc = target: Glc(a1-4)Glc
# Outline: (§1)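 The Consortium for Functional Glycomics database supplied 3228 glycan arrays, of which those lacking an available protein sequence were dropped. The binding signal, a within-array Z-score, was averaged across arrays of the same protein sequence and across linkers. Negative scores can be read as non-binding.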
# GlcA(b1-3)GlcNAc = target: GlcA(b1-3)GlcNAc
# Outline: as §1
# [1] = target: GlcNAc(a1-4)Gal(b1-4)GalNAc
# Outline: as §1
# [2] = target: GlcNAc(a1-4)Gal(b1-4)GlcNAc(b1-3)Gal(b1-4)GlcNAc
# Outline: as §1
# [3] = target: GlcNAc(b1-3)Gal(b1-4)GlcNAc(b1-3)Gal(b1-4)GlcNAc(b1-3)Gal(b1-4)GlcNAc(b1-2)Man(a1-3)[GlcNAc(b1-3)Gal(b1-4)GlcNAc(b1-3)Gal(b1-4)GlcNAc(b1-3)Gal(b1-4)GlcNAc(b1-2)Man(a1-6)]Man(b1-4)GlcNAc(b1-4)[Fuc(a1-6)]GlcNAc
# Outline: as §1
# [4] = target: GlcNAc(b1-3)Gal(b1-4)GlcNAc(b1-3)Gal(b1-4)GlcNAc(b1-3)Gal(b1-4)GlcNAc(b1-3)Gal(b1-4)GlcNAc(b1-2)Man(a1-3)[GlcNAc(b1-3)Gal(b1-4)GlcNAc(b1-3)Gal(b1-4)GlcNAc(b1-3)Gal(b1-4)GlcNAc(b1-3)Gal(b1-4)GlcNAc(b1-2)Man(a1-6)]Man(b1-4)GlcNAc(b1-4)[Fuc(a1-6)]GlcNAc
# Outline: as §1
# [5] = target: GlcNAc6S(b1-3)Gal(b1-4)GlcNAc
# Outline: as §1
# [6] = target: Man(a1-3)[Man(a1-6)]Man(a1-6)[Man(a1-3)]Man(b1-4)GlcNAc(b1-4)GlcNAc
# Outline: as §1
# [7] = target: Man(a1-3)[Man(a1-6)]Man(b1-4)GlcNAc(b1-4)GlcNAc
# Outline: as §1
# [8] = target: Neu5Ac(a2-3)Gal(b1-3)GalNAc6S
# Outline: as §1
# [9] = target: Neu5Ac(a2-3)Gal(b1-4)GlcNAc(b1-2)Man
# Outline: as §1
# [10] = target: Neu5Ac(a2-3)Gal(b1-4)GlcNAc(b1-2)[Neu5Ac(a2-3)Gal(b1-4)GlcNAc(b1-4)]Man(a1-3)[GlcNAc(b1-4)][Neu5Ac(a2-3)Gal(b1-4)GlcNAc(b1-2)[Neu5Ac(a2-3)Gal(b1-4)GlcNAc(b1-6)]Man(a1-6)]Man(b1-4)GlcNAc(b1-4)GlcNAc
# Outline: as §1
# [11] = target: Neu5Ac(a2-3)Gal(b1-4)GlcNAc(b1-2)[Neu5Ac(a2-3)Gal(b1-4)GlcNAc(b1-6)]Man(a1-6)[Neu5Ac(a2-3)Gal(b1-4)GlcNAc(b1-2)Man(a1-3)]Man(b1-4)GlcNAc(b1-4)GlcNAc
# Outline: as §1
# [12] = target: Neu5Ac(a2-3)Gal(b1-4)GlcNAc(b1-6)GalNAc
# Outline: as §1
# [13] = target: Neu5Ac(a2-6)Gal(b1-4)GlcNAc
# Outline: as §1
# [14] = target: Neu5Ac(a2-6)Gal(b1-4)GlcNAc(b1-2)Man(a1-3)[Neu5Ac(a2-3)Gal(b1-4)GlcNAc(b1-2)Man(a1-6)]Man(b1-4)GlcNAc(b1-4)GlcNAc
# Outline: as §1
# [15] = target: Neu5Ac(a2-6)Gal(b1-4)GlcNAc(b1-2)Man(a1-6)[Gal(b1-4)GlcNAc(b1-2)Man(a1-3)]Man(b1-4)GlcNAc(b1-4)GlcNAc
# Outline: as §1
# [16] = target: Neu5Ac(a2-6)Gal(b1-4)GlcNAc(b1-3)Gal(b1-3)GlcNAc
# Outline: as §1
# [17] = target: Neu5Ac(a2-6)GlcNAc(b1-4)GlcNAc(b1-4)GlcNAc
# Outline: as §1
# [18] = target: Neu5Ac(a2-8)Neu5Ac(a2-8)Neu5Ac(a2-3)[GalNAc(b1-4)]Gal(b1-4)Glc
# Outline: as §1
binder,measurement,setting,value
B1,glycan array binding signal (z-score),Glc(a1-4)Glc,-0.685
same,glycan array binding signal (z-score),GlcA(b1-3)GlcNAc,-0.585
same,glycan array binding signal (z-score),[1],-0.527
same,glycan array binding signal (z-score),[2],-0.642
same,glycan array binding signal (z-score),[3],-0.408
same,glycan array binding signal (z-score),[4],-0.491
same,glycan array binding signal (z-score),[5],3.84
same,glycan array binding signal (z-score),[6],3.45
same,glycan array binding signal (z-score),[7],-0.656
same,glycan array binding signal (z-score),[8],-0.669
same,glycan array binding signal (z-score),[9],2.92
same,glycan array binding signal (z-score),[10],-0.734
same,glycan array binding signal (z-score),[11],0.242
same,glycan array binding signal (z-score),[12],0.432
same,glycan array binding signal (z-score),[13],-0.395
same,glycan array binding signal (z-score),[14],-0.678
same,glycan array binding signal (z-score),[15],3.21
same,glycan array binding signal (z-score),[16],-0.187
same,glycan array binding signal (z-score),[17],-0.677
same,glycan array binding signal (z-score),[18],2.93
